CYP2C9 act: human CYP2C9 activators, primary screen, biochemical, luminescence; recombinant CYP2C9, luciferin-H conversion; stronger effect = higher value; factor 1 = untreated enzyme, 0 = blocked; activation factor at 5 µM; actives 1.4% (n = 96,000); AID 1024, 2008;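 active means activation factor of 2 or more for CYP2C9 at a 5 µM dose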;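 further: 0 = sulfaphenazole-blocked wells and 1 = vehicle-only wells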
CYP2C9 inh: blockers of cytochrome P450 2C9 activity – biochemical, luminescence, ADME assay, primary screen; inhibition, % at 5 µM; CYP2C9 Supersomes, luciferin-H conversion; AID 777, 2007; actives 20% (n = 96,000);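 active means blocking of liver enzyme CYP2C9 beyond about 50% at 5 µM, limit read from the data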
CYP2C19 act: human CYP2C19 activators, primary screen, biochemical, luminescence | Cytochrome P450 2C19 (Homo sapiens), P33261 | recombinant CYP2C19, luciferin-H EGE luminescence; stronger effect = higher value; 0 = fully inhibited enzyme, 1 = untreated enzyme | activation factor at 5 µM | 96,000 tested, under 10 active | AID 1025, 2008;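 active means activation factor of at least 2 at 5 µM in the primary screen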;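 further: 0 = wells with 2.5 mM tranylcypromine and 1 = vehicle-only wells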
EphB4 antag: EphB4-ephrin-B2 interaction antagonists, primary screen, biochemical, TNYL-RAW peptide probe, fluorescence polarization; Ephrin type-B receptor 4 (Homo sapiens), P54760; EphB4 LBD / TNYL-RAW-Alexa532 peptide; inhibition, % at 7 µM; actives 0.15% (n = 97,000); AID 720, 2007;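 active means inhibition above the screen-wide mean inhibition plus 3 SD, cut at about 15% in these data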;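 further: 0% = DMSO wells and 100% = excess unlabeled TNYL-RAW peptide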
Target sequence (P54760 whole entry, looked up, the tested form may be a part): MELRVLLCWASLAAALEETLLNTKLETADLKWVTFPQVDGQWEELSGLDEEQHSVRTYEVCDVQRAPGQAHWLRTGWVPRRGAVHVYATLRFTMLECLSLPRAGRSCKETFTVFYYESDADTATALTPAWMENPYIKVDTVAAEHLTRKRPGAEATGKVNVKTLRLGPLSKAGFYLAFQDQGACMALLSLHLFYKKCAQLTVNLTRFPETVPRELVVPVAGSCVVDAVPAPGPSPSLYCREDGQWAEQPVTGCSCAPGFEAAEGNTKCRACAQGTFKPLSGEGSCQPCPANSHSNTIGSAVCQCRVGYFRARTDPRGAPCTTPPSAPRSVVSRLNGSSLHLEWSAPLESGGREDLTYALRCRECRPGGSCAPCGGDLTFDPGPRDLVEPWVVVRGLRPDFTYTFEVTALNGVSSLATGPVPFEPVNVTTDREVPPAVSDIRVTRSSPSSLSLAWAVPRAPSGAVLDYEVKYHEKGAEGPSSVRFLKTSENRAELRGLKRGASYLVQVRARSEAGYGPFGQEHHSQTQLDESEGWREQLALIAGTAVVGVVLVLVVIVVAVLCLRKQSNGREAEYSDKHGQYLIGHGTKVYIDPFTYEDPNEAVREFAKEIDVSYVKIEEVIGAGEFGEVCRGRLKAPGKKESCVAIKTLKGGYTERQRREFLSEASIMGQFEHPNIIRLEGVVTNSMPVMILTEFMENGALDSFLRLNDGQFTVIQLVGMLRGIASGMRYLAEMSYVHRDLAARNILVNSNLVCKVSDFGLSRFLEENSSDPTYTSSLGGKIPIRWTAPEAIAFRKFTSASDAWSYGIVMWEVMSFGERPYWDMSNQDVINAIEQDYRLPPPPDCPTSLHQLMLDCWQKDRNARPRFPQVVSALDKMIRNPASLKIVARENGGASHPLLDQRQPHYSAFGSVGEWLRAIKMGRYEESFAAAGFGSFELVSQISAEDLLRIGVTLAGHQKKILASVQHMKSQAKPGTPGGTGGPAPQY
CYP2C19 inhib: blockers of cytochrome P450 2C19 activity – biochemical, luminescence, ADME assay, primary screen; inhibition, % at 5 µM; P33261; CYP2C19 Supersomes, luciferin-H EGE luminescence, 30 min; AID 778, 2007; actives 21% (n = 96,000);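 active means CYP2C19 inhibition above a set limit at 5 µM in the primary screen, cut at about 50% in these data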;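 further: plate controls were negative control wells for no effect and 2.5 mM tranylcypromine positive control for full effect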
Starred values were filed as active, the others as inactive; . = not tested or not shown. Sampled rows, rich in hits. Any-hit rate of the full collection: about 27%.

SMILES	CYP2C9 act	CYP2C9 inh	CYP2C19 act	EphB4 antag	CYP2C19 inhib
CCOc1ccc(N(CC(=O)NCc2ccco2)S(C)(=O)=O)cc1	0.8	20.0	1	-7.6	3.8
CCCCNC(=O)CCC(=O)Nc1ncc(-c2ccc(C)cc2)n1C	0.6	35.2	0.7	5.2	31.4
Cc1ccc(COn2c(-c3ccc(Cl)cc3Cl)nc3ncccc32)cc1	0.7	34.3	0.2	2.9	82.8*
Cc1nn(Cc2c(F)c(F)c(F)c(F)c2F)c(C)c1NC(=O)c1c([N+](=O)[O-])cnn1C	1	1.9	0.8	6.8	16.3
Cc1c(NC(=S)N/N=C/c2cccc(O)c2)c(=O)n(-c2ccccc2)n1C	0.9	10.8	1	1.1	-1.7
O=C(NNC(=S)Nc1ccccc1)c1ccncc1	0.3	69.2*	0.3	-6.2	69.5*
COCCn1c(SCC(=O)Nc2ccc(Cl)cn2)nc2ccccc21	1.2	-24.3	0.1	4.0	89.9*
O=C(NCc1ccccn1)C1COc2ccccc2O1 (stereo not given)	1	-0.7	0.2	.	77.1*
CCCS(=O)(=O)N1CCN(c2ccccn2)CC1	0.6	39.5	0.3	2.0	69.3*
OCCN1CCN(c2nc(-c3ccccc3)nc3c2oc2ccccc23)CC1	0.3	65.0*	0.1	-7.2	86.4*
CCN(CCCNC(=O)Cn1cc2c(n1)CCCC2)c1cccc(C)c1	0.6	37.7	0.6	.	42.9
Cc1ccc(C)c(S(=O)(=O)N2CCC(c3nc4c(nnn4Cc4ccc(F)cc4)c(=O)[nH]3)CC2)c1	0.1	94.2*	0.5	3.1	48.7
COc1ccc2[nH]cc(C3N4CC5(C)CN3CC(C)(C4)C5=O)c2c1 (stereo not given)	1.1	-9.4	0.8	-5.2	22.5
O=[N+]([O-])c1ccc(NNC(=S)Nc2ccc(F)cc2)cc1	.	.	.	2.1	.
CCc1ccc2[nH]c(=O)c(CN(Cc3ccccc3OC)C(=O)Nc3ccccc3OC)cc2c1	0.1	93.4*	1.3	4.3	-28.4
CCN(CC)S(=O)(=O)c1ccc(NC2c3ccccc3C(=O)N2CCN2CCOCC2)cc1 (stereo not given)	0.9	12.1	1.1	-1.0	-10.0
COc1cccc(/C=N/n2c(C)nc3ccccc3c2=O)c1O	0.3	68.6*	0.6	1.1	37.6
CC(/C=N/NC(=O)c1ccc(Br)cc1)=C\c1ccccc1	0.7	29.6	1	-2.6	-0.7
COC(=O)c1cn(NC(=O)c2cc(OC)c(OC)c(OC)c2)c(=O)c2ccccc12	0.9	8.1	0.9	-1.5	5.1
COc1ccc(Nc2nc3ccccc3nc2NS(=O)(=O)c2cccs2)cc1	0.1	87.5*	0.7	0.8	34.4
CC(=O)N(c1ccc2oc(=O)sc2c1)S(=O)(=O)c1ccccc1	0.9	14.3	0.4	0.9	64.7*
CCOC(=O)Nc1sc(NS(=O)(=O)c2ccccc2)nc1C	0.2	81.4*	1	1.6	-0.3
Cc1ccc(C)c(-n2nnnc2SCC(=O)c2ccc3c(c2)NC(=O)CO3)c1	2.5*	-153.7	0.4	0.4	56.2*
CCC(=O)c1ccc(N2CCN(C(=O)c3cc([N+](=O)[O-])ccc3N3CCN(C)CC3)CC2)c(F)c1	0.8	23.9	0.8	-1.1	16.2
O=C(CS(=O)CC(=O)N(CC(=O)NC1CCCC1)C1CCCCC1)Nc1ccc(F)cc1 (stereo not given)	0.4	57.4*	0.9	-2.5	8.4
SMILES	CYP2C9 act	CYP2C9 inh	CYP2C19 act	EphB4 antag	CYP2C19 inhib
COC(=O)c1cc(NC(=O)Cc2coc3cc(OC)ccc23)cc(C(=O)OC)c1	0.1	91.7*	0.4	0.5	58.0*
COc1ccc(OC)c(C2SCCN2S(=O)(=O)c2cccc(C(F)(F)F)c2)c1 (stereo not given)	0.5	53.4*	0.1	1.6	90.7*
Cc1cnn(C(=O)c2oc3ccccc3c2C)c1	1.1	-11.4	1	-1.3	-0.9
CS(=O)(=O)N1CCc2cc(C(=O)O)ccc21	0.9	6.4	1	3.2	2.7
Cc1ccc(S(=O)(=O)N2CCN(C(=O)Cc3ccccc3)CC2)cc1	0.7	33.0	0.4	-4.8	64.2*
CCOC(=O)N1CCN(c2c(NCc3ccc(N(C)C)cc3)c(=O)c2=O)CC1	0.9	11.4	0.9	4.0	13.7
COc1cccc(C(=O)N2CCN(C3CCC(c4ccccc4)CC3)CC2)c1 (stereo not given)	0.7	33.6	0.1	6.5	90.9*
NS(=O)(=O)c1ccc(CCNC(=O)C2CCCN2C(=O)OCc2ccccc2)cc1 (stereo not given)	1.1	-7.3	1	-2.0	1.0
CC(=O)Nc1cccc(-c2nc3ccc(NC(C)=O)cc3[nH]2)c1	1.1	-11.4	1.1	3.2	-6.3
Cc1cccc(N(CC(=O)N2CCOCC2)S(C)(=O)=O)c1C	1.2	-17.1	1.1	-9.4	-5.0
COc1ccc(C2C(C#N)=C(N)Oc3c2oc(CO)cc3=O)c(OC)c1OC (stereo not given)	0.8	17.4	0.9	-12.2	6.2
COC(=O)C1=C(C)NC2=C(C(=O)CCC2)C1c1cn(Cc2ccc(Br)cc2)nc1-c1ccccc1 (stereo not given)	0.1	86.1*	0.5	2.5	48.0
COc1ccc(S(=O)(=O)N(CC(=O)N2CCCC2)Cc2ccccc2)cc1	0.8	22.7	0.6	0.5	42.3
O=C(Cc1ccccc1)NCCc1cccc(Cl)c1	0.5	47.5	0.3	-0.8	71.4*
COc1cccc(C(c2sc3ncnn3c2O)N2CC(C)OC(C)C2)c1 (stereo not given)	0.5	46.7	0.5	2.2	45.6
O=C(CSc1nn(-c2ccc(Cl)cc2)c(=S)s1)N1CCN(C(=O)c2ccco2)CC1	0.6	35.3	0.8	.	16.0
CCOc1ccc(CC(=O)N2CCN(c3ccc(N4CCOCC4)nn3)CC2)cc1OCC	0.9	8.4	1	.	-1.4
COc1ccccc1N1CCN(Cc2nc(N)nc(Nc3ccccc3)n2)CC1	0.6	39.3	0.7	5.2	29.7
CCOC(=O)N1CCN(C(=O)CN(Cc2ccccc2)S(=O)(=O)c2ccc(OC)c(C)c2)CC1	0.7	26.7	0.4	-0.5	64.1*
CCOC(=O)C1=C(c2ccccc2)NC(SCC)=C(C#N)C1c1cccnc1 (stereo not given)	0.3	69.6*	0.9	-3.1	14.8
COc1ccc(N2CCN(C(=O)Cc3nn(C)c(=O)c4ccccc34)CC2)cc1	1	-2.9	1.1	4.4	-9.5
Cc1nc(N(C)Cc2ccccc2)c2nnn(Cc3ccccc3)c2n1	0	98.5*	0	-1.3	99.6*
Cc1sc2c(c1C)c(=O)n(-c1ccc(F)cc1)c(=O)n2CC(=O)NCc1ccco1	1.2	-19.1	1.2	0.9	-15.1
O=C(CSc1nnc(-c2cc(-c3cccs3)nc3ccccc23)o1)NC1CCCCC1	0.5	50.4*	0.9	6.2	8.1
CC1(C)NC(=O)N(CC(O)COc2ccccc2C(=O)Nc2ccccc2)C1=O (stereo not given)	0.7	32.9	0.7	.	28.2
CN(C(=O)c1ccc(S(=O)(=O)N2CCCC2)cc1)C1CCCCC1	1	4.8	0.9	-4.4	5.2
Clc1ccccc1-c1nn2c(-c3ccccn3)nnc2s1	0.9	13.6	0.4	.	59.6*

From PubChem
